# Measured values taken from ChEMBL document CHEMBL3988442, “University of Dundee, Small-Polar-MMV Screening Library” (2021).
# Screen size: about 69,000 compounds; about 420 (0.61%) showed an effect of 50% or more. Shown is part of a subset that was picked to be rich in strong results.
# Molecular target: T1, Histidine--tRNA ligase (Leishmania infantum) (UniProt A4I591)
# T1 sequence (whole entry): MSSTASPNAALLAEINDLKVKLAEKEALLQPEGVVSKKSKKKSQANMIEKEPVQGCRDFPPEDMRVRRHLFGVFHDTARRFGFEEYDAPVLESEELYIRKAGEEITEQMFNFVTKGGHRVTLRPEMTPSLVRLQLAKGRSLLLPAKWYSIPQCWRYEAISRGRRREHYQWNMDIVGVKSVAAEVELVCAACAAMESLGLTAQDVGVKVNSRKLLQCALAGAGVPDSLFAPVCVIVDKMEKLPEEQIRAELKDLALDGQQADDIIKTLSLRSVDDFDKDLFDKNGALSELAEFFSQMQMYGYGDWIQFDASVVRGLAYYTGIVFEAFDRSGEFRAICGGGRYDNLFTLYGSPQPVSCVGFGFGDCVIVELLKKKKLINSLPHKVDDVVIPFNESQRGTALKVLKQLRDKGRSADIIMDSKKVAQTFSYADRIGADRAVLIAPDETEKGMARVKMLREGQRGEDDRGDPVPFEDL
# Test: Leishmania infantum Histidine tRNA synthetase (LdHisRS)
# Format: functional
# Parameters: scale not given: in the data most compounds retested in dose-response had high values
# Details: 30 µM
row,Structure (SMILES),Percent Effect
1,COCCNC(=O)[C@H]1C[C@@H]2CCN(c3nncs3)C[C@H]2O1,5.77%
2,CN(C)CC1CN(Cc2coc(-c3cccs3)n2)CCO1 (stereo unspecified),14.9%
3,Nc1cc(N2CCCC(COc3ccc(F)cc3)C2)ncn1 (stereo unspecified),28.9%
4,Cn1cc(C(=O)N2CCCC2c2ccc3c(c2)OCO3)ccc1=O (stereo unspecified),12.1%
5,CC(=O)Cc1c(C)nn(-c2cncc(N)c2)c1C,64.6%
6,O=C1CCCC2=C1C(c1cccc(F)c1F)Nc1nonc1N2 (stereo unspecified),6.25%
7,O=C(NCc1ccoc1)Nc1ccc(CN2CCOC2=O)cc1,2.88%
8,Cc1nc(N2CCCC2)nc2c1CCN(C(=O)C1CCC1)CC2,51.3%
9,CCOC1CCN(C(=O)NCc2ccc(CN3CCOCC3)cc2)CC1,13.5%
10,N#Cc1ccc(N2CCCC3(CCN(c4cccnc4)CC3)C2)cc1,51.4%
11,Cn1nc2c(cc1=O)CN(Cc1nc(N)c3ccccc3n1)CC2,43.5%
12,O=C1CC[C@H](C(=O)Nc2cnn(-c3ccccc3Br)c2)N1,7.32%
13,CCS(=O)(=O)N1CC[C@@H]2[C@H](CC1)N(CC(C)C)CCS2(=O)=O,10.5%
14,CC(C)Cn1cncc1CNC(=O)c1cccc(CC2CCNCC2)c1,25.6%
15,Cc1nccc(-c2cccc(NCC(=O)N3CCCCCCC3)c2)n1,-19.7%
16,CN(C)c1nc2c(c(N3CCc4c(c(CO)nn4C)C3)n1)CCNC2,11.4%
17,Cn1nc2c(cc1=O)CN(Cc1nnc(C3CC3)o1)CC2,97.9%
18,O=C1N(Cc2ccccn2)C[C@H]2CN(S(=O)(=O)c3ccccc3)CCN12,24.3%
19,c1cc(-c2ccc3c(c2)CCC32CCNCC2)ccn1,53.5%
20,O=C(c1cncc(N2CCCC3(CCNCC3)CC2)n1)N1CCCCC1,31.7%
21,O=C(c1cc(-c2ccco2)cs1)N1CCCC1,55%
22,CCc1ccc(C(=O)N2C[C@@H]3COC[C@@H](C(=O)NC)[C@@H]3C2)cc1,14%

row,Structure (SMILES),Percent Effect
1,O=C(c1ccco1)N1CC[C@H]2[C@H]1CCN2CC1CCOCC1,6.57%
2,COCCN1CC[C@@H]2O[C@@H](COCC(=O)N3CCCC3)CC[C@@H]21,17.1%
3,Cc1cccc(S(=O)(=O)N2C[C@H]3C[C@H](C(=O)NCC(C)C)[C@@H](C2)O3)c1,12%
4,Nc1cccnc1N1CCC(O)CC1,12.5%
5,CC(=O)N1[C@H](CN(C)C)C[C@@H]2CN(C(=O)c3ccsc3)CC[C@@H]21,15.4%
6,CCCOCC1CCN(C(=O)Cn2ncc(N3CCCC3)cc2=O)C1 (stereo unspecified),-3.8%
7,c1ccc(-c2cc(CN3C[C@@H]4CC[C@H](C3)N(CC3CC3)C4)on2)cc1,26.7%
8,O=C(C1CCCCC1)N1C[C@@H]2CCN(c3cnccn3)C[C@@H]2C1,46.8%
9,Cc1nnc(N2C[C@H](C(=O)NCC3CC3)[C@@H]3CCO[C@@H]3C2)s1,2.91%
10,Cc1cc(N2CCOCC2)ccc1NC(C)c1nc(C(C)(C)C)no1 (stereo unspecified),28.3%
11,Cc1ccncc1C(=O)N1CC[C@@]2(O)CCN(C3CCCCC3)C[C@H]2C1,14.5%
12,CCc1ncc2c(n1)CN(c1nnc(C)c(C)c1C#N)CC2,12%
13,O=C(C1=CCCC1)N1C[C@H](Oc2cccnc2)[C@H]2OCCC[C@H]21,3.85%
14,Cc1cnc(C(=O)N2CCC(COCc3ccccc3)C2)cn1 (stereo unspecified),2.67%
15,COC[C@@]12CCO[C@@H]1CCN(C(=O)Cc1ccccc1F)C2,11.4%
16,Cc1nc(-c2ccc(CC(=O)N3CCN(C(=O)C(C)C)CC3)cc2)cs1,63.6%
17,CC(C)n1nc2c(cc1=O)CN(c1ncnc3sccc13)CC2,38.7%
18,CCc1ccc(C(=O)O)cc1S(=O)(=O)Nc1ccc(=O)n(C)c1,21.4%
19,CC(C)[C@H](NS(C)(=O)=O)C(=O)NCc1cc(-c2ccco2)n[nH]1,54.3%
20,Cc1cc(C)cc(NC(=O)Nc2c(O)oc3ccccc3c2=O)c1,16.1%
21,Cc1ccc(CN2CCN(Cc3nccn3C)[C@H]3CS(=O)(=O)C[C@H]32)o1,16.8%
22,Cn1nc2c(cc1=O)CN(Cc1nc(-c3ccoc3)no1)CC2,16%

row,Structure (SMILES),Percent Effect
1,CNc1cc(-c2ccccc2CN)c2cc[nH]c2n1,80.7%
2,CCc1ccc(-c2c(C)c(-c3cnn(C)c3)nc(N)c2C#N)o1,19.7%
3,NCC1CCN(C2CCN(c3ccc(-c4ccco4)cc3)CC2)C1 (stereo unspecified),64.3%
4,Cc1nc(CN)cc(N2CCC(O)(c3ccc(Cl)cc3)CC2)n1,7.04%
5,Cc1cccc(C(=O)N2CCn3cnc(COCC4CC4)c3C2)c1,34.5%
6,CCn1nc2c(cc1=O)CN(Cc1nc(-c3cccnc3)no1)CC2,14.7%
7,O=C(NC1CC1)[C@@H]1C[C@@H]2CCN(Cc3ccccc3)C[C@H]2O1,23%
8,COc1ccc(-n2cc(CNC(=O)c3cc[nH]n3)nn2)cc1,31.2%
9,CNC(=O)[C@@H]1COC[C@H]2CN(C(=O)c3ccc(C)c(F)c3)C[C@H]21,12.3%
10,Cc1nnc(NCCc2coc(-c3ccccc3)n2)c(C#N)c1C,51.4%
11,CN1CCN(Cc2cccc(NCc3cc[nH]n3)c2)CC1,12.3%
12,COCCN1C[C@H]2CC[C@@H]1CN(Cc1cc(=O)c3cc(C)ccc3[nH]1)C2,40.6%
13,Cc1cc(=O)n(C)cc1NC(=O)Cc1cccc(Cl)c1,107%
14,Cc1cc(N2CCN(CC(=O)N(C)C)CC2)nc(-c2ccncc2)n1,51.4%
15,COCCN(C)C(=O)Cn1cccc(OC)c1=O,105%
16,COc1ccc(CN2CCO[C@H]3CN(C(=O)C4CC4)CC[C@H]3C2=O)cc1,11.1%
17,CC(=O)N1CCN(C(=O)CNc2ccc3sccc3c2)CC1,27.2%
18,O=C(c1ccc(S(=O)(=O)NC2CCC2)cc1)N1CC[C@H]2CNC[C@H]21,-8.06%
19,COc1ccccc1CN1C(=O)O[C@@H]2CN(C(C)C)C[C@@H]21,3.33%
20,Cc1nccn1CCCn1cncc1-c1ccc2c(c1)CCCN2C,30.9%
21,Cn1nc2c(cc1=O)CN(Cc1ccc(-n3cccn3)cc1)CC2,33.3%
22,O=C([C@H]1C[C@H]2OCC[C@H]2N(CCc2ccccc2)C1)N1CCCCO1,9.02%

row,Structure (SMILES),Percent Effect
1,CC(C)c1nnc(N2C[C@@H]3CC[C@H](C2)N(Cc2ccccc2)C3)s1,59.5%
2,CN(C)S(=O)(=O)N1C[C@@H]2CC[C@H](C1)N(CCC(=O)NCc1ccco1)C2,13.6%
3,O=C1CC(c2cccnc2)c2c(c(C(=O)O)cn2-c2ccccc2F)N1 (stereo unspecified),20.6%
4,CCN(Cc1cccc2c1OCO2)CC1CCCO1 (stereo unspecified),20%
5,Cc1nc(CCN)cc(N2CCC(O)(c3ccc(Cl)cc3)CC2)n1,52.1%
6,Cc1ccc(C)c(OC(C)C(=O)Nc2cccnc2)c1 (stereo unspecified),0%
7,O=S(=O)(c1cccs1)N1CC[C@H]2[C@H]1CCN2c1ncccn1,11.7%
8,CC(=O)NCC1CCN(c2cc(C)nc(-c3ccncc3)n2)CC1,59.8%
9,Cc1nn(C)cc1C(=O)N1CCC(CSc2ccccc2)C1 (stereo unspecified),11%
10,COc1cc(F)c(CN2CCN(CC(C)C)C(=O)C2C)cc1OC (stereo unspecified),10.8%
11,COc1ccnc(N2C[C@@H]3CC[C@H](C2)N(CC2CCC2)C3=O)n1,19.4%
12,O=S(=O)(c1cccnc1)N1C[C@@H]2COC[C@]2(COCC2CC2)C1,1.75%
13,CC(=O)N1CCO[C@@H]2CN(Cc3ccccc3Cl)C[C@@H]2C1,11.7%
14,Cc1nc(O)cc(CCNC(=O)CC[C@@H]2CCCN3CCCC[C@H]23)n1,5.38%
15,COCCN1CCCC(C)(c2cc(O)[nH]n2)C1 (stereo unspecified),47.1%
16,CNC(=O)[C@H]1C[C@@H]2CN(S(=O)(=O)c3cccc(F)c3)C[C@@H]2N1C,28.6%
17,O=C(c1cnccn1)N1C[C@@H]2OCC(=O)N(CC3CCCCC3)[C@@H]2C1,25%
18,CC(=O)N1CCCCC1c1nnc2n1CCNC2 (stereo unspecified),2.76%
19,CS(=O)(=O)N1CC[C@H]2C[C@@H](C(=O)N3CCOCC3)O[C@@H]2C1,-3.77%
20,CC(=O)N1CC[C@H]2OCC[C@@H](C(=O)Nc3cccnc3C)[C@@H]2C1,17.3%
21,CN1CC2(CCN(C(=O)c3ccc(=O)n(C)c3)CC2)CC1=O,-38.8%
22,O=C(Nc1c(N2CCCC2)cccc1N1CCCC1)c1cnsn1,15.4%

row,Structure (SMILES),Percent Effect
1,CNC(=O)[C@H]1C[C@@H]2CN(C(=O)c3ccco3)C[C@@H]2N1S(C)(=O)=O,17%
2,CCS(=O)(=O)N1Cc2c(Cn3ccnc3)nn(C)c2C1,11.1%
3,Cc1ccc(C(=O)N2CCO[C@H]3[C@H](OCc4ccccn4)CC[C@@H]32)o1,19.3%
4,CC(C)Oc1ncccc1CNC(=O)N1CCC1c1ccccc1 (stereo unspecified),16.8%
5,CN1C[C@H](c2ccccc2)[C@H]2CN(C(=O)Cc3ccc(O)cc3)CC[C@H]21,5.59%
6,COCCN1CCO[C@@H]2CN(Cc3sccc3C)C[C@@H]2C1,0.84%
7,COc1cccc(CN2C[C@@H]3CC[C@@](O)(c4ccccn4)[C@@H]3C2)c1OC,0%
8,NC(=O)[C@@H]1CN2CCN(C(=O)C3CC3)C[C@@H]2[C@H]1c1ccccc1,2.04%
9,NC(=O)Cn1cc(NC(=O)N2CCC(c3ccccc3)CC2)cn1,16.5%
10,CCCS(=O)(=O)N1C[C@@H](Oc2ncccc2F)[C@H]2OCCC[C@H]21,8.22%
11,O=C1CC2(CCN(Cc3ccc4cccc(O)c4n3)CC2)CN1,63.2%
12,Cn1cc(NC(=O)Nc2ccccn2)cc(Cl)c1=O,121%
13,Cc1nc(-c2ccco2)ccc1C(=O)N1CCc2nnc(N)cc2C1,2.63%
14,Cc1ncsc1CN1CC[C@H]2OCC[C@@]2(C(=O)N2CCCO2)C1,16.8%
15,COc1ccc2c(c1)CC(NCc1cccc(OCC(N)=O)c1)CC2 (stereo unspecified),59%
16,NC[C@H]1CC[C@H](C(NC(=O)c2ccccc2)c2ccccn2)CC1 (stereo partly specified),22.9%
17,Cc1nnc(NCc2cccnc2N(C)C)c(C#N)c1C,15.4%
18,O=C(Nc1ccccc1Cl)N1CCN(CC2CC2)[C@@H]2CS(=O)(=O)C[C@@H]21,8.2%
